In PubChem BioAssay (NCI) one finds growth data, which are given here for 40 compounds.

Compounds without any hit were thinned out: in the full panel of roughly 83,000, 20% have a hit.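 For each line, cells grew in 96-well plates with the test compound present at a single concentration for 48 hours.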 Active and inactive are the calls of the source.

This assay concerns T-47D breast. In words: NCI-60 one-dose screen, 48 h (100 = growth as untreated, 0 = no growth, -100 = all killed). Conditions: 10 µM unless noted. Here is the method: Growth inhibition of the T-47D human tumor cell line is measured as a screen for anti-cancer activity. Cells are grown in 96 well plates and exposed to the test compound for 48 hours. Compounds are tested at a single concentration, which is 10^-5 M for most compounds. The reported endpoint is percent growth (GI% or GIPRCNT), where numbers from 0 - 100% represent growth inhibition, and numbers from -100% - 0 represent cell death. For example, a value of 40 represents 60% growth inhibition. A value of 0 means no net growth occurred over the course of the experiment. A value of -40 indicates 40% of cells at the beginning of the experiment died by the end of the experiment. A value of -100 means all cells are dead at the end of the experiment.
NCI-60 Human Tumor Cell Lines Screen was performed using the standard one-dose NCI protocol, which is described in more detail at https://dtp.cancer.gov/discovery_development/nci-60/default.htm.
Compounds with GIPRCNT values below 10 were considered active. Activity score was based on GIPRCNT using the following formula: […]
Score is 0 for GIPRCNT values of 100 or above, 50 for GIPRCNT values of 0, and 100 for GIPRCNT values of -100.
As for `NC(=NCCCOc1ccc(F)cc1)Nc1ccc(Cl)c(Cl)c1`, the growth was 29.2% (inactive).
As for `Cc1ccc(-c2nc3c(N=Nc4ccc(S(N)(=O)=O)cc4)c(N)nn3c(N)c2C#N)cc1`, the figure is 34.1% (inactive).
Regarding `Nc1nc(Cl)cc(NCCCCNc2cc(Cl)nc(N)n2)n1`, the growth was 108% (inactive).
With `FC(F)(F)c1cn(CCN2CCOCC2)c2ncnc(Cl)c12`, the growth was 95.1% (inactive).
For `O=c1[nH]ccc2nc(N3CCC(O)CC3)nc(Nc3cccc(C(F)(F)F)c3)c12` the value was 61.6% (inactive); for `CC(C)(C)NC(C1=CC(C)(C)c2ccccc2C1=O)c1ccccc1` (stereo not given), -71.8% (active).
For `Cc1cc2nc(-c3c(N)ncc(C#N)c3-c3ccc(Cl)cc3)[nH]c2cc1C` the value was 68.8% (inactive); for `COc1ccccc1S(=O)(=O)Nc1ccc2c3c(cc(-c4cnn(C)c4)nc13)C(=O)N2C`, 35.5% (inactive); for `COc1ccc(-c2nnc(SCC(=O)Nc3ccc(C(=O)/C=C/c4ccccc4)cc3)o2)cc1OC`, 98.7% (inactive).
As for `COc1ccccc1NC(=O)COc1ccc(/C=C2/Oc3cc4occc4c(OC)c3C2=O)cc1OC`, the figure is 86.4% (inactive); as for `Cc1cc[n+](CCCC[n+]2ccc(C)cc2)cc1`, 105% (inactive).
For the compound `O=C(O)c1ccc(-n2cc(/C=N/Nc3ccc(Cl)cc3)c(-c3ccc(F)c(F)c3)n2)cc1`, the growth was 65.9% (inactive).
For `CCCCOc1nc2ccc(Cl)cc2cc1/C=C/C(=O)/C=C/c1ccc(OC)cc1` the value was 86.8% (inactive); for `O=[N+]([O-])c1ccc(NS(=O)(=O)c2ccccc2)c2ccccc12`, 32% (inactive); for `Cc1cc(SCc2ccc(Cl)cc2Cl)nc(SCc2ccc(Cl)cc2Cl)n1`, 114% (inactive).
For `COc1cc(/C=C2/Oc3cc4occc4c(OC)c3C2=O)ccc1OCC(=O)Nc1ccncc1` the value was 108% (inactive).
For `C[C@H]1C=C(C[C@@H](O)CCCCCCCCCC[C@@H](O)[C@H]2CCC(=O)O2)C(=O)O1` the value was 92.6% (inactive).
`CC(C)CCC[C@@H](C)[C@H]1CC[C@H]2[C@@H]3CC=C4N(c5ccccc5)C(=O)CC[C@]4(C)[C@H]3CC[C@]12C`: the growth is 95% (inactive).
As for `O=C(NCCNc1nccc(-c2c(-c3cccc(O)c3)nc3sccn23)n1)c1ccccc1O`, the figure is 61.8% (inactive); as for `O=C(N/N=C/c1ccccc1O)c1ccccc1O`, 25.7% (inactive); as for `COc1ccc2c(c1)OC(N)=C(C#N)C2c1ccc(F)cc1` (stereo not given), 40.7% (inactive).
As for `CC(=O)c1ccc2c(c1)C1C=CCC1[C@H](c1cc3c(cc1Br)OCO3)N2` (stereo not given in full), the growth is 36.2% (inactive).
Regarding `c1coc(CSc2ncnc3nc[nH]c23)c1`, the growth was 93.6% (inactive).
For the compound `CN1CCN(C(=O)/C=C/c2ccc([N+](=O)[O-])o2)CC1`, the growth was 110% (inactive).
For `COc1cc(C(=O)NNC(=O)c2ccccc2C(=O)O)cc(OC)c1OC` the value was 39.5% (inactive); for `Clc1ccc(CN2COc3c(ccc4cccnc34)C2)cc1Cl`, 5.72% (active); for `COC(=O)c1ccc2c(c1)Oc1ccc(Cl)cc1-c1cc(C)nn1-2`, 71.7% (inactive).
Regarding `Nc1nccc2c1ccn2-c1ccc(NC(=O)Nc2cccc(C(F)(F)F)c2)cc1`, the growth is 85.1% (inactive).
As for `Cc1c(Cl)ccc2c(C(=O)Cl)cc(-c3ccccc3)nc12`, the figure is 90.9% (inactive).
As for `CN1CCN(CC(O)COc2c(Br)c(Br)c(Br)c3c2OC(C)(C)C3)CC1` (stereo not given), the figure is 81.3% (inactive); as for `CCOc1ccc(NC2=C(Cl)C(=O)c3ccccc3C2=O)cc1`, 66.7% (inactive); as for `CCOc1ccc(NC(=O)Nc2cc(C(C)C)ccc2C)cc1`, 77.3% (inactive).
For `Cc1cn(C2CC(N=[N+]=[N-])C(COP(=O)(O)OP(=O)(O)OP(=O)(O)O)O2)c(=O)[nH]c1=O` (stereo not given) the value was 111% (inactive).
On to `COc1ccc(/C=C/C(=O)c2ccc(-n3cc(CN4CCN(c5cc6c(cc5F)c(=O)c(C(=O)O)cn6C5CC5)CC4)nn3)cc2)cc1OC`, for which the growth is 28.1% (inactive).
Take `O=C(O)c1ccc(-n2cc(/C=N/Nc3ccccc3F)c(-c3ccc(O)cc3)n2)cc1`: the growth was 62.7% (inactive).
For `COc1ccc(-c2[nH]c3ccccc3c2/C=C(\C#N)S(=O)(=O)c2ccccc2)cc1` the value was 66.7% (inactive).
As for `COc1ccccc1S(=O)(=O)Nc1ccc2c3c(cc(-c4cnn(C5CC5)c4)nc13)C(=O)N2C`, the figure is 69.9% (inactive).
For `CCc1ccc(C2=C/C(=C/c3ccc(Cl)cc3)C(=O)N2CCc2ccc(S(N)(=O)=O)cc2)cc1` the value was 0.105% (active).
As for `CCOC(=O)n1cnc2c(Cl)ncnc21`, the growth is 100% (inactive).
For `c1ccc(CNCCN(CCNCc2ccccn2)Cc2ccc3ccccc3c2)nc1`, the growth was -4.67% (active).
